NTR1 agonist: agonists of human neurotensin receptor NTR1. P30989. NTR1-U2OS beta-arrestin-GFP spot imaging, agonist mode. activation, % at 20 µM. hit rate 0.17% among 330,000;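 active means activation at or above 40% of the spot to cytoplasm intensity ratio, with at least 20 cells analyzed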
ABHD5-PLIN5 inh: ABHD5-PLIN5 protein interaction inhibition. Q00G26+Q8WTS1. Split G. princeps luciferase complementation, luminescence, 4 h. inhibition, % at 4 µM. hit rate 0.78% among 360,000. AID 602281;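 active means inhibition above the mean inhibition across every tested compound plus 3 SD, cut at about 22% in these data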
HTR2A ag: agonists of mouse serotonin 5-HT2A receptor (HTR2A). CHO-K1 mHTR2A beta-arrestin complementation, luminescence; percent of 30 µM serotonin response. P35363. AID 624169. activation, % at 7.6 µM. hit rate 0.66% among 360,000;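 active means activation above a run cutoff, the mean activation of all tested compounds plus 3 SD, cut at about 14% in these data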
Granule exo inh: lytic granule exocytosis inhibition. inhibition, % at 10 µM. hit rate 0.66% among 360,000. AID 651702. TALL-104 LAMP-1 surface exposure, flow cytometry; cells stimulated with thapsigargin and PMA;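 active means inhibition above about 55%, limit read from the data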
B2AR ag: agonists of human beta-2 adrenergic receptor inducing internalization. hit rate 0.43% among 340,000. Am2.2-beta2AR cells, FAP receptor internalization, flow cytometry. AID 504454. response, % (test concentration not listed);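 active means response above a set limit, near 3 SD of response in nonfluorescent compounds, cut at about 42% in these data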
MOR ag counter: OPRM1 agonism in mouse HTR2A counterscreen. shares compounds with HTR2A ag. U2OS OPRM1 beta-arrestin PathHunter, luminescence; DMSO 0%, DAMGO 9.3 µM 100%. activation, % at 9.3 µM. hit rate 5.3% among 2,300;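 active means mean activation above the mean of DMSO-only wells plus 3 SD, cut at about 0.5% in these data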
Target sequence (P35372 whole entry, looked up): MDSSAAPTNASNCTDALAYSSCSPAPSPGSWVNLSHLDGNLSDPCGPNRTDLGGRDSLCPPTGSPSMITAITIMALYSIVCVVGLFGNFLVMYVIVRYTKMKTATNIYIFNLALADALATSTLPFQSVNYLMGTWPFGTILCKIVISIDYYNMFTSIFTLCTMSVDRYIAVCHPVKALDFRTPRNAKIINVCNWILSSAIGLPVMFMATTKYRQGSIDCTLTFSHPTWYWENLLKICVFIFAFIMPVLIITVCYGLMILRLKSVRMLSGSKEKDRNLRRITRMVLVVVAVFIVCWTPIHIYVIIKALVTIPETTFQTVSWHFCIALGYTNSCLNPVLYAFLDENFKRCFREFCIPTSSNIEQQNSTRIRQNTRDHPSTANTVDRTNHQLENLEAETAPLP
m5-HT2A ag conf: confirmation of mouse HTR2A serotonin receptor agonists | activation, % at 7.6 µM | CHO-K1 PathHunter beta-arrestin recruitment, luminescence; DMSO 0%, 30 µM serotonin 100% | shares compounds with HTR2A ag | hit rate 19% among 2,300;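 active means mean activation across triplicates above the hit threshold derived in the original primary screen, cut at about 15% in these data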
Of the large screens only hits and unclear results are named; the others gave an inactive call (follow-up assays come after a bar, where shown). The list is not random: actives were taken first. Their share in the collection is about 2.3%.

COC(=O)[C@]12CCCCC=C1N(Cc1cccc3ccccc13)C(=O)[C@H](CC(=O)NCc1cccs1)C2	none (no result: NTR1 agonist, B2AR ag)
CC12CC(NC(=O)N1c1cccc(C(=O)N3CCCCC3)c1)c1ccccc1O2 (configuration not stated)	none
Cc1cc(Cl)ccc1OC(C)C(=O)NC(C)C1CCCO1 (configuration not stated)	HTR2A ag 16 | MOR ag counter inactive | m5-HT2A ag conf inactive
COc1ccc2c(c1)CC/C2=N\NC(=O)c1ccccc1	HTR2A ag 15 | MOR ag counter inactive | m5-HT2A ag conf inactive
Cn1cnnc1SCC(=O)Nc1sc2c(c1C(N)=O)CCC2	none
Cc1ccc(-c2nc3ccc(Br)cn3c2Cc2cccc(F)c2)cc1	none (no result: NTR1 agonist, B2AR ag)
O=C(C[n+]1cc(-c2ccccc2)n2c1CCC2)Nc1nc(-c2ccc(F)cc2)cs1	HTR2A ag 21 | MOR ag counter inactive | m5-HT2A ag conf 51
CC1(c2ccc3c(c2)OCCCO3)NC(=O)N(CC(=O)NCCc2ccccc2)C1=O (configuration not stated)	none
CN(Cc1ccccc1)C(=O)c1ccc(NC(=O)Cc2cccc(NC(=O)C3CCCN(C(=O)C4CCC4)C3)c2)cc1 (configuration not stated)	none
O=C(O)c1ccc(NS(=O)(=O)c2ccc(C(=O)Nc3ccccc3)cc2)cc1	none
CC1=C(C(=O)OCc2ccccc2)C(c2ccccc2Br)NC(=O)N1 (configuration not stated)	HTR2A ag 29 | MOR ag counter inactive | m5-HT2A ag conf 23
Cc1ccc(SCc2cc(=O)[nH]c(N3CCN(Cc4ccc5c(c4)OCO5)CC3)n2)cc1	none
CCOC(=O)N1CCN(C(=O)Nc2ccccc2Cl)CC1	none
c1cnc(N2CCN(Cc3c[nH]c4ccccc34)CC2)nc1	HTR2A ag 29 | MOR ag counter inactive | m5-HT2A ag conf 93
CCCCC(=O)N(C)c1c(CC)nc2c(OCCOc3ccccc3)cccn12	HTR2A ag 25 (no result: NTR1 agonist, B2AR ag) | MOR ag counter inactive | m5-HT2A ag conf inactive
CC(=O)NCCn1c(SCC#N)nc2ccccc2c1=O	HTR2A ag 15 | MOR ag counter inactive | m5-HT2A ag conf inactive
COc1ccc(Br)cc1CN1CCN(c2ncccn2)CC1	none
O=c1cc(-c2ccc(C(F)(F)F)cc2)oc2ccccc12	HTR2A ag 16 | MOR ag counter inactive | m5-HT2A ag conf inactive
COc1cc(C2N(c3cccc(Cl)c3)C(=O)C3CCCN32)cc(OC)c1OC (configuration not stated)	HTR2A ag 21 | MOR ag counter inactive | m5-HT2A ag conf inactive
Cc1cnc(NC(=O)C2(c3ccccc3)CC2)s1	HTR2A ag 21 (no result: NTR1 agonist) | MOR ag counter inactive | m5-HT2A ag conf inactive
COC(=O)[C@H](C)NC(=O)Nc1ccc(S(N)(=O)=O)cc1	none
COc1ccc(-c2nc3ccc(C)cn3c2CC(C)(C)C)cc1OC	none (no result: NTR1 agonist, B2AR ag)
CCOCCCNC(=O)C1(O)c2cc(Br)ccc2NC(=O)N1c1ccc(CC)cc1 (configuration not stated)	HTR2A ag 18 | MOR ag counter inactive | m5-HT2A ag conf inactive
CNC(=O)C1CCN(S(=O)(=O)c2c(C)noc2/C=C/c2ccc(OC)cc2)CC1	HTR2A ag 20 | MOR ag counter inactive | m5-HT2A ag conf inactive
COc1ccc(CN(C)CC2CCCN(CCc3ccc(Cl)cc3)C2)cc1OC (configuration not stated)	none
Cc1cc2c(cc1C)-c1nnnn1C(N1CCCCC1)C(=O)N2 (configuration not stated)	none (no result: NTR1 agonist, B2AR ag)
Nc1ccn([C@@H]2O[C@H](CNCc3ccc(-c4cc(C(F)(F)F)ccc4Cl)o3)[C@@H](O)[C@H]2O)c(=O)n1	none (no result: NTR1 agonist, B2AR ag)
C/C(=N\NC(=S)NCc1ccccc1)c1ccccc1	none
CCOc1ccc(NC(=S)N2c3ccccc3CC2C)cc1 (configuration not stated)	HTR2A ag 16 | MOR ag counter inactive | m5-HT2A ag conf inactive
COc1cccc(C(NC(C)=O)c2nc(-c3ccc(F)c(Cl)c3)cs2)c1 (configuration not stated)	none (no result: NTR1 agonist, B2AR ag)
C[C@H]1CN([C@@H](C)CO)C(=O)c2cc(/C=C/c3ccccc3)cnc2O[C@H]1CN(C)C(=O)c1cccc(F)c1	HTR2A ag 17 (no result: NTR1 agonist, B2AR ag) | MOR ag counter inactive | m5-HT2A ag conf inactive
Cc1cc(F)ccc1S(=O)(=O)Nc1ccccc1C(=O)Nc1ncn[nH]1	none
COc1ccc(OCC(=O)N/N=C2\CCc3ccccc32)cc1	none
Cc1ccc(Nc2ccc([N+](=O)[O-])nc2[N+](=O)[O-])cc1	HTR2A ag 15 | MOR ag counter inactive | m5-HT2A ag conf inactive
CCOc1cc(CN2CCN(c3ncccn3)CC2)ccc1OC	HTR2A ag 22 | MOR ag counter inactive | m5-HT2A ag conf 50
CC(C)c1nc2sc3c(=S)nc[nH]c3c2c2c1CCC2	HTR2A ag 16 | MOR ag counter inactive | m5-HT2A ag conf inactive
COc1ccc(OC)c(S(=O)(=O)Nc2cccc3c(O)cccc23)c1	none
Cc1nnc(NC(=O)C2(c3ccccc3)CCOCC2)s1	none
O=C(NCc1ccccn1)C(F)(F)C(F)(F)C(=O)NCc1ccccn1	HTR2A ag 15 | MOR ag counter inactive | m5-HT2A ag conf inactive
Cc1ccccc1C(=O)Nc1ccnn1C1CCN(Cc2cnn(C(C)C)c2)CC1	none
Cn1nc(-c2ccc(Cl)cc2)c2cc(C(=O)N3CCCC3)sc21	HTR2A ag 22 | MOR ag counter inactive | m5-HT2A ag conf inactive
O=C(NCc1ccccn1)c1ccccc1OCc1ccc(F)cc1	none
C=C(C)C1CC=C(CN2CC(C)OC(C)C2)CC1 (configuration not stated)	none
Cc1ccc(-c2cc(C(F)(F)F)nn2-c2ccc(S(N)(=O)=O)cc2)cc1	HTR2A ag 20 | MOR ag counter 1.1 | m5-HT2A ag conf 25
CC(C)c1nnc(NC(=O)c2nc(S(=O)(=O)Cc3ccccc3F)ncc2Cl)s1	none (no result: ABHD5-PLIN5 inh, HTR2A ag, Granule exo inh, B2AR ag)
CC(=O)Nc1ccc(S(=O)(=O)NCC(=O)OC(C)c2ccccc2Cl)cc1 (configuration not stated)	none
COc1cc(OC)cc(-c2c(C#Cc3ccsc3)c3cc(-c4cccc5[nH]cc(C=O)c45)ccc3n2C)c1	HTR2A ag 21 | MOR ag counter inactive | m5-HT2A ag conf inactive
CC(C)(C)C(=O)CNCC(=O)C(C)(C)C	none
Cc1cc(S(=O)(=O)N2CCCC(C(=O)Nc3ccc(C(=O)O)cc3)C2)ccc1Cl (configuration not stated)	none
C=CCn1c(=NC(=O)c2ccc(S(=O)(=O)N3CCc4ccccc4C3)cc2)sc2cc(S(N)(=O)=O)ccc21	HTR2A ag 22 | MOR ag counter inactive | m5-HT2A ag conf inactive
COC(=O)/C=C/c1ccc2c(c1)S(=O)(=O)N(Cc1ccc(OC)cc1)[C@H]2CC(=O)OC	none
O=C(NCc1ccccn1)c1ccccc1OCc1ccccc1Cl	HTR2A ag 24 (no result: NTR1 agonist, B2AR ag) | MOR ag counter inactive | m5-HT2A ag conf inactive
Cn1c(=NC(=O)COc2ccccc2)sc2ccccc21	none
